# Compounds without any hit were thinned out: in the full panel of roughly 83,000, 20% have a hit.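 48-hour exposure, single concentration, 96-well plates; percent growth endpoint where 0 means no net growth. Active: below 10.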 Unmarked numbers belong to inactive results. Calls of active or inactive are those of the source.
# Experiments:
# Assay in all cases: NCI-60 one-dose screen, 48 h (100 = growth as untreated, 0 = no growth, -100 = all killed)
# Settings in all cases: 10 µM unless noted
# T-47D breast = tested on: T-47D breast
# BT-549 breast = tested on: BT-549 breast
# MDA-MB-435 melanoma = tested on: MDA-MB-435 melanoma
# SW-620 colon = tested on: SW-620 colon
# MCF7 breast = tested on: MCF7 breast
# HCC-2998 colon = tested on: HCC-2998 colon
# KM12 colon = tested on: KM12 colon
# HCT-116 colon = tested on: HCT-116 colon
SMILES,growth (T-47D breast),growth (BT-549 breast),growth (MDA-MB-435 melanoma),growth (SW-620 colon),growth (MCF7 breast),growth (HCC-2998 colon),growth (KM12 colon),growth (HCT-116 colon)
COc1c(C(=O)Nc2ccc(C)c(Br)c2)ccc2ccccc12,88.9%,101%,31.7%,81.1%,96%,99.9%,81.2%,
NC(=O)c1c(NC(=O)c2ccc3ccccc3c2)sc2c1CCC(=O)C2,33.4%,20.9%,92.8%,14.3%,52.6%,107%,34.9%,
CCOC(=O)c1cc(C)n(-c2ccc(C(=O)O)cc2)c1C,102%,76.1%,107%,64.4%,67.1%,133%,,
COc1cc(-c2csc(NC(=O)c3ccc(N4CCOCC4)c(C(F)(F)F)c3)n2)cc(OC)c1OC,-5.81% (active),-7.47% (active),35.1%,48.9%,19.2%,60.2%,16.9%,
CCC(C)(C)C(=O)O[C@H]1C[C@@H](C)C=C2C=C[C@H](C)[C@H](CC[C@@H]3CC(SCCN)CC(=O)O3)[C@H]21 (stereo partly specified),89.8%,78.7%,93.3%,81.8%,79.9%,73.6%,88.2%,
Nc1ncnc2c1N=C(c1ccc(Br)cc1)CC(c1cccc(Nc3ccnc4cc(C(F)(F)F)ccc34)c1)N2 (stereo unspecified),68.6%,105%,38.3%,64.1%,22%,67.2%,60.2%,
O=C1Nc2ccc(C(=O)O)cc2/C1=N/c1nnc(Sc2ccccc2)s1,103%,123%,102%,103%,101%,112%,99.9%,
Cc1ccc(CNc2ccc3nc(CCC4CCCCC4)[nH]c3c2)cc1,3.58% (active),88%,55.6%,32.3%,22.1%,-25.2% (active),39.3%,
CNC(=O)c1ccccc1Oc1nc(Nc2cc(OC)c(OC)c(OC)c2)ncc1Br,,62.7%,74.5%,46.7%,44.5%,51.6%,11%,46.5%
COc1ccccc1N1CCCCC1,,96%,112%,99.9%,96.3%,110%,107%,102%
CCOC(=O)C1=C(N)Oc2c(sc3c(F)cccc23)C1c1ccc(O)cc1 (stereo unspecified),,23.3%,5.63% (active),31.1%,14.9%,38%,24%,26%
CCOC(=O)c1cc2c(n1C)-c1nc(NC(C)=O)sc1CCC2,,71.8%,98.5%,93.3%,61.6%,113%,87.7%,75.4%
O=C(Nc1ccccc1)Nc1ncnc2c1ncn2-c1ccc(Cl)cc1,,102%,92.1%,97.7%,82.5%,105%,87.1%,36.6%
COC(CC(F)F)c1cn(S(=O)(=O)c2ccc(C)cc2)c2ccccc12 (stereo unspecified),,34.9%,-43.8% (active),12.9%,13.6%,63.3%,19.3%,17.2%
CC(=O)N1N=C(c2ccc(C(F)(F)F)c(F)c2)CC1c1[nH]c(C)c(C(=O)NCC(F)(F)F)c1C (stereo unspecified),,89.9%,76.7%,94.3%,73.6%,72.1%,60.2%,34%
O=C(CSc1nc2sc3c(c2c(=O)n1-c1ccccc1)CCCCC3)N/N=C/c1cccc([N+](=O)[O-])c1,,38.1%,72.9%,52.4%,45.9%,98%,47.6%,4.84% (active)

SMILES,growth (T-47D breast),growth (BT-549 breast),growth (MDA-MB-435 melanoma),growth (SW-620 colon),growth (MCF7 breast),growth (HCC-2998 colon),growth (KM12 colon),growth (HCT-116 colon)
O=C(/C=C(/C=C/c1ccc2[nH]ccc2c1)OB(F)F)/C=C/c1ccc2[nH]ccc2c1,,-28.2% (active),-4.54% (active),6.41% (active),12.5%,-88.3% (active),-5.34% (active),-79% (active)
COc1ccc(C(O)c2cc3c(N)c(C(=O)Nc4cccc(Br)c4)sc3nc2C)cc1 (stereo unspecified),,3.53% (active),-33.4% (active),23.7%,9.88% (active),-33.9% (active),0.956% (active),6.39% (active)
COC(=O)c1c2c(c(C)[n+]([O-])c1C)C(=O)C(NCc1cccc(OC)c1)=CC2=O,,57.5%,-70.6% (active),7.85% (active),0.247% (active),22.3%,22%,1.61% (active)
CCC(C)N(CCNc1cc(OC)cc2cccnc12)CC(C)C (stereo unspecified),,106%,109%,85.5%,12.6%,96%,97.5%,
COC12C=C/C(=C(/C(=O)OCc3ccncn3)C(=O)CCCCCCCCC3(OC)C=C/C(=C(/C(=O)OCc4ccncn4)C(=O)CCCCCCCC1)O3)O2,,-27.1% (active),-34.4% (active),12.9%,5.92% (active),-85.1% (active),,-50.9% (active)
CCOC(=O)c1cc2c(n1Cc1cc(OC)c(OC)c(OC)c1)-c1nc(N)sc1CCC2,,51.2%,-38.7% (active),43.4%,27.6%,73.1%,30.8%,34.1%
Clc1cc(Cl)c(Cl)c(-c2nnc(SCc3ccncc3Br)o2)c1,,99%,98.4%,96.5%,91.8%,58.6%,96.2%,88.8%
CCCOC(=O)Nc1nc2ccc(SCC(C)C)cc2s1,,52.3%,-7.7% (active),33.8%,19.7%,77.1%,38.8%,34.6%
CCOC(=O)c1c(NC(=O)c2ccc(Cl)cc2)sc2c(CN(C)C)c(O)ccc12,,100%,76.7%,28.1%,66.6%,,87.9%,70.7%
O=C(CN1CCOCC1)Nc1nc(-c2cc3ccccc3oc2=O)cs1,,98.5%,104%,101%,79.2%,103%,100%,
COc1ccc(C(=O)Nc2cccc(-c3cc(=O)c4c(OC)c(OC)c(OC)cc4o3)c2)cc1,,51.4%,69.6%,88%,66.5%,70.3%,,47.8%
Cc1ccccc1/C=C/C(=O)c1cccc(OCCCOc2cccc(C(=O)/C=C/c3ccccc3C)c2)c1,,96.7% [3 µM],97.7% [3 µM],93.3% [3 µM],13.5% [3 µM],91.2% [3 µM],95.4% [3 µM],38.2% [3 µM]
NC(=O)c1cccc(-n2ccc3cc(NC(=O)c4ccc(N5CCOCC5)c(C(F)(F)F)c4)ccc32)n1,,45.3%,71.3%,68.2%,57.1%,79.8%,,44.5%
Cn1c(I)c(C#CCO[Si](C)(C)C(C)(C)C)c(=O)[nH]c1=O,,97.1%,97.4%,11.4%,88%,99.7%,107%,94.6%
NNc1nc(-c2cccnc2)nc2c1sc(=S)n2-c1ccccc1,,72.7%,112%,102%,92.5%,108%,102%,76.4%
N#Cc1ccc(O)c(C2=NCC(c3ccccc3)O2)c1 (stereo unspecified),,31.9%,57.8%,28.6%,25.3%,47.8%,,17.5%
